Experimental data reported in PubChem BioAssay AID1508625 (Wald Lab, School of Medicine, Case Western Reserve …, 2021).

Experiment: small molecules boosting NK-mediated OVCAR3 lysis – imaging, primary NK cells, calcein-AM imaging, primary screen (AID 1508625);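 note: compound given to NK cells 16 h before adding targets at 1.5 to 1 ratio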;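 for z-score: more negative robust z means stronger NK killing of tumor cells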
Settings: OVCAR3 lysis by primary NK cells, at 5 µM; z-score: measured here: robust Z-score, single-point normalisation

Compound | corrected activity, negative = more killing [%] | z-score
Cc1ccc(C(=O)Nc2ccc(NC(=O)c3ccc(C(C)(C)C)cc3)cc2)cc1[N+](=O)[O-] | -2.5 | -0.888
Cn1c(=O)c2c(nc(Oc3ccc(Cl)cc3)n2Cc2ccccc2Br)n(C)c1=O | -3.02 | -0.9
COc1cc(OC)c(OC)cc1CN1CCN(C(=O)c2ccncc2)CC1 | -2.22 | -0.992
COC(=O)c1sc(N2C(=O)C(=O)C(=C(O)c3ccc(Cl)cc3)C2c2ccc(C)cc2)nc1C (centres undefined) | -3.82 | -1.66
CCCn1cnc2sc(C(=O)Nc3ccc(Oc4ccc5c(c4)C(=O)N(c4ccc6c(c4)OCO6)C5=O)cc3)c(C)c2c1=O | -4.94 | -1.8
Cc1cccn2c(=O)c3cc(C(=O)N4CCCCCC4)sc3nc12 | -6.34 | -1.8
Cc1ccc(-c2coc3c(C)c4oc(=O)c5c(c4cc23)CCC5)cc1 | -5.02 | -1.5
CC(=O)Oc1ccc(C(=O)Nc2nc3ccc4ccccc4c3s2)cc1 | -1.08 | -0.335
CCOc1ccc2cc(C3=NN(C(=O)CCC(=O)O)C(c4ccc(Br)cc4)C3)c(Cl)nc2c1 (centres undefined) | -2.89 | -1.55
COc1ccc(NC(=O)C(N)=O)cc1 | -3.82 | -1.62
COc1cc(NC(=O)c2cccs2)ccc1NC(=O)c1ccccc1Cl | -4.46 | -2.48
Clc1cccc(N2CCN(Cc3cn4c(-c5cccc(Br)c5)nnc4s3)CC2)c1 | -6.72 | -1.91
Cc1ccc(NC(=O)CSc2nnc(N3C(=O)c4ccccc4C3=O)s2)c(C)c1 | -5.41 | -1.68
COC(=O)c1ccc(-n2nnnc2SCC(=O)Nc2ccc(F)cc2)cc1 | -6.69 | -2
CCOC(=O)c1cnc(SCc2ccccc2Cl)nc1N | -1.75 | -0.473
CCCOc1cccc(C(=O)Nc2ccc3nn(-c4ccc(OC)cc4)nc3c2)c1 | -3.41 | -1.21
Cc1cc(Br)ccc1NC(=O)Cn1cnc2sc(C)c(S(=O)(=O)N3CCN(C)CC3)c2c1=O | -7.06 | -1.76
Cc1cccc(C)c1NC(=O)c1sc2[nH]c(=O)c(C(=O)O)cc2c1N | -3.74 | -0.931
O=c1oc(-c2ccc(Oc3ccc([N+](=O)[O-])cc3)cc2)nc2ccccc12 | -1.57 | -0.62
Cc1ccc2nc(-c3ccc(Cl)c(NC(=O)Cc4ccccc4)c3)oc2c1 | -3.3 | -1.77
CC(=O)Nc1ccc(N=Cc2ccc(C)cc2)cc1 | -3.8 | -0.8

Compound | corrected activity, negative = more killing [%] | z-score
CC(C)(C)NC(=O)CSc1nc2ccc(Cl)cc2o1 | -2.67 | -0.828
CCc1ccc(N2C(=O)CSC2c2ccc(Br)cc2)cc1 (centres undefined) | -3.8 | -1.62
N#Cc1c(NC(=O)CN2C(=O)C3CC=C(Cl)CC3C2=O)sc2c1CCC2 (centres undefined) | -0.241 | -0.0746
COc1ccc(OC)c(-n2c(=S)[nH]c3cc(C(=O)Nc4ccc5c(c4)CCC5)ccc3c2=O)c1 | -3.65 | -1.16
CC(C)CCNC(=O)c1c[nH]c2ccc(S(=O)(=O)N3CC(C)CC(C)C3)cc2c1=O (centres undefined) | -3.33 | -1.21
O=C(O)CN1C(=O)c2cccc3c(Br)ccc1c23 | -4.58 | -2.46
CC(C)(C)C1CCC(=O)C(C2(O)C(=O)Nc3ccc(Br)cc32)C1 (centres undefined) | -3.34 | -0.998
CCC(C)N1C(=O)c2ccccc2C1C(=O)NC1CCCCCC1 (centres undefined) | -6.27 | -1.78
CN(C(=O)c1cnc2n(c1=O)CCS2)c1ccccc1 | -7.51 | -2.39
O=C(O)CSCCC(=O)Nc1ccc(F)cc1 | -7.17 | -1.93
Cc1ccc(S(=O)(=O)NCc2cc(-c3nn(C)c(=O)c4ccccc34)ccc2C)cc1 | -2.25 | -0.924
O=C(NN=Cc1ccc(O)cc1)c1cc(-c2ccc3ccccc3c2)n[nH]1 | 0.541 | 0.236
COc1cc(OC)c(CNc2ccc(F)cc2C)cc1Br | -7.05 | -2.24
O=C(CC1Sc2ccccc2NC1=O)Nc1ccc2c(c1)OCO2 (centres undefined) | -2.14 | -0.818
COc1ccc(C)cc1NC(=O)c1sc2nc(C)nc(N3CCCCC3C)c2c1C (centres undefined) | -3.27 | -1.75
Cc1cc(Nc2ncnc3sc4c(c23)CCCC4)ccc1Br | -1.91 | -1.03
CCOC(=O)c1ccc(NC(=O)CCc2ccccc2)cc1 | -3.6 | -1.15
Cc1cc(C)c(CSc2nnc(C)s2)c(C)c1 | -5.76 | -1.78
CC(=O)c1cccc(NC(=O)CSc2ccc(Cl)cc2)c1 | -1.79 | -0.668
Cc1cccc(C)c1OCCNC(=O)c1cc2ccccc2o1 | -1.04 | -0.579
CCc1ccc(NS(=O)(=O)c2ccc3[nH]cc(C(=O)N(C)Cc4ccccc4)c(=O)c3c2)cc1 | -2.32 | -0.569
